# Assay outcomes: PubChem BioAssay, National Center for Advancing Translational Sciences (NCATS)
# In the library only some 12% were active in any assay of this set; here they are far more common.
# Pf growth 96h: P. falciparum growth inhibition at 96 hour, primary screen for plastid delayed-death inhibitors; Potency, µM (titrated, usually from 28.7 µM), inactives show at the top dose activity change, negative = inhibition, actives largely listed as inhibitors; P. falciparum luciferase reporter growth, 96 h; AID 504834; 6.9% of 320,000 active; further: on the % scale 0 is the no-effect control and ±100 the full control effect
#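 Two-generation exposure (96 h) targets delayed-death phenotype. Reporter parasites carrying integrated firefly luciferase, in red cells at 2% hematocrit and 0.05% parasitemia final, kept at 37 C, 5% CO2; luminescence loss indicates inhibition.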
# Pf growth 48h: inhibits P. falciparum growth in the first generation, 48 h; P. falciparum luciferase growth in erythrocytes, 48 h; Potency, µM (top dose mostly 28.7 µM), for the others: at the top dose activity change, negative = inhibition, most hits filed as inhibitors; 5.9% of 310,000 active; AID 504832; further: on the % scale 0 is the no-effect control and ±100 the full control effect
#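 Luminescence readout; reporter = integrated firefly luciferase in P. falciparum. RBC culture at 2% hematocrit, 0.1% parasitemia final, 37 C/5% CO2; decreased signal taken as growth inhibition.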
# NS1 inh: inhibitors of influenza NS1 protein function; AID 2326; 0.4% of 270,000 active; Potency, µM (doses to about 46.1 µM), inactives show at the highest dose activity, positive = more growth; calls by dose curve; further: actives are rising curves; nearly all actives have a fitted effect of over 50% in size
#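 S. cerevisiae expressing influenza A NS1, grown in glucose, washed, then diluted 1:100 into pH 6.0 -URA galactose medium with 23 nl compound. Growth recovery read as OD600; NS1-free strain serves as control.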
# HCV inh: blocks hepatitis C virus. Huh7.5.1 HCVcc-Cre infection, luciferase reporter, 44 h. Potency, µM (titrated, usually from 41.8 µM), without a hit: at the top dose activity change, negative = inhibition, most hits filed as inhibitors. 3.4% of 340,000 active. AID 651820; further: on the % scale 0 is the no-effect control and ±100 the full control effect
#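 HCVcc-Cre virus at an moi near 0.5 was added right after compound to cells cultured 4 h from seeding (1,000 cells/well). Luciferase activity was determined 44 h later, 15 min after substrate addition at RT.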
# SARS PLP yeast: SARS-CoV PLP inhibition in yeast. S. cerevisiae expressing SARS-CoV PLpro, growth rescue. AID 485353. 0.19% of 330,000 active. Potency, µM (highest dose often 32.9 µM), without a hit: top-dose activity, positive = growth rescue, most hits filed as activators; calls by dose curve; further: 0% is about no effect; nearly all actives have a fitted effect of over 55% in size
# AMA1-RON2 inh: disrupts binding of P. falciparum AMA1 to RON2; Potency, µM (series often up to 58.2 µM), inactives show at the top dose activity change, negative = inhibition, most hits filed as inhibitors; 0.2% of 360,000 active; AlphaScreen AMA1-biotinylated RON2 peptide binding;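 further: 0% = vehicle wells and -100% = peptide control; nearly all actives have a fitted effect of over 45% in size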
#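 AMA1 (3D7) with his tag at 25 nM final met compounds first, then biotinylated RON2 peptide at 25 nM; detection used donor plus acceptor beads, 10 µg/mL apiece, read by AlphaScreen after 30 min at room temperature.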
# Starred values were filed as active, the others as inactive; ? = inconclusive; / = no result shown; [ ] = another dose, or the depositor's remark. Unless noted, the call rests on the fitted dose curve; in most records, active means well fitted curve in the direction sought with a large enough effect; inconclusive means small, poorly fitted or top-dose-only effect, or another doubt; inactive means no such curve, though single readings can be large; an effect the other way counts as inactive or inconclusive. Potency means the concentration at half of the fitted maximal effect.
SMILES,Pf growth 96h,Pf growth 48h,NS1 inh,HCV inh,SARS PLP yeast,AMA1-RON2 inh
CCOC(=O)c1sc(N(Cc2ccccc2)C(=O)CCl)nc1C,-17.3%,?,-8.5%,17.8µM*,-3.8%,-8.0%
CCN(CC)CCCn1c2c(c(SCC(=O)N3CCCc4ccccc43)nc1=O)CCC2,?,-4.0%,/,-9.6%,6.3%,-10.7%
COc1ccc(NC(=O)Cn2nnc(-c3ccccc3NC(=O)c3cccs3)n2)cc1,?,1.85µM*,-2.7%,?,3.7%,0.6%
CCOC(=O)c1cc(-c2ccccc2C)n(CC2CC(c3ccc(OC)cc3)=NO2)n1 (stereo unspecified),/,/,/,?,-22.3%,-5.4%
O=C(Nc1ccc(O)c(-c2nc3ccccc3o2)c1)C1(c2ccccc2)CCCC1,29.5%,14.7µM*,?,?,-0.5%,82.8%
CC(C)Oc1ccc(S(=O)(=O)N2CCCCC2)cc1NC(=O)CN1C(=O)NC2(CCCC2)C1=O,?,11.7µM*,/,?,-4.6%,10.7%
O=C(c1ccccc1F)n1c2c(c3ccccc31)CCCC2,?,-4.3%,-3.5%,?,-4.0%,8.8%
CNC(=S)N1CCc2cc(OC)c(OC)cc2C1,83.0%,31.0%,-5.5%,6.7%,0.1%,9.6%
CCCCc1cc(=O)oc2c(CN3CCN(C)CC3)c(O)ccc12,?,11.7µM*,8.1%,?,1.1%,-0.9%
COc1cccc(C(=O)Nc2nnc(-c3ccccc3)s2)c1,?,-24.0%[0.00184 µM],-5.5%,6.9%,-1.2%,0.3%
Cc1nnc(N/N=C/c2cc([N+](=O)[O-])c(N3CCC(C)CC3)cc2N2CCC(C)CC2)n1N,/,5.86µM*,-72.0%,12.6µM*,-19.0%,11.8%
CC(C)Cc1nc(N2CCN(C(=O)c3ccco3)CC2)c(C#N)c2c1CCC2,37.6%,2.33µM*,-8.0%,?,-12.7%,-21.8%
COc1cccc(/C=C2\SC(=O)N(CCC(=O)NC3CCS(=O)(=O)C3)C2=O)c1 (stereo unspecified),9.28µM*,-3.0%,-13.3%,-0.5%,-1.1%,5.8%
CCN(CC)S(=O)(=O)c1ccc(N2CCOCC2)c(NC(=O)Cc2cccc3ccccc23)c1,3.7µM*,13.1µM*,16.9%,-0.8%,16.2%,-8.5%
O=C(CCN1C(=O)C2CC=CCC2C1=O)Nc1ccccc1Cl (stereo unspecified),21.0%,5.2%,9.9%,-8.3%,0.9%,4.3%
Cc1cccc(NC(=O)CSCC(=O)Nc2sccc2C#N)c1,2.3%,?,/,-7.5%,2.4%,-0.7%
Cc1cc(=O)oc2c(C(=O)/C=C/c3ccccc3)c(O)ccc12,/,5.86µM*,-2.5%,-8.0%,-5.2%,1.6%
COc1ccccc1C(c1nnnn1C1CCCC1)N1CCN2CCCC2C1 (stereo unspecified),101.5%,13.1µM*,-5.8%,-3.3%,9.8%,8.1%
N/C(=N\OC(=O)c1cccc2ccccc12)c1cccnc1,-6.7%,?,-1.3%,11.2µM*,0.3%,12.5%
CN(C(=O)COC(=O)c1ccc2ccccc2n1)c1ccccc1,/,/,/,9.6%,7.7%,-9.9%
COc1ccc(/C=N/NC(=O)c2cccnc2)cc1COc1ccc([N+](=O)[O-])cc1,27.6%,-21.4%,2.0%,-10.4%,-1.6%,4.8%
CCOc1ccc2ccccc2c1/C=N/NC(=O)CNC(=O)c1ccccc1F,-6.6%,25.9%,-37.7%,?,-3.2%,-11.2%
